The text below walks through data of article PMC4336329 (PLoS ONE, 2015).

SMILES strings stand for the structures. The campaign covered roughly 310,000 compounds. About 2,200 (0.71%) showed an effect of 50% or more. The effect is printed as a negative number. Only a selection was taken, and strong results are over-represented in it overall.

The target in this test is human ether-à-go-go-related gene (hERG) potassium channel (human, UniProt Q12809). The experiment in a line: primary screen, population patch clamp on CHO cells stably expressing hERG; higher = less effect of the substance.
Chain of human ether-à-go-go-related gene (hERG) potassium channel (Q12809 whole entry, looked up): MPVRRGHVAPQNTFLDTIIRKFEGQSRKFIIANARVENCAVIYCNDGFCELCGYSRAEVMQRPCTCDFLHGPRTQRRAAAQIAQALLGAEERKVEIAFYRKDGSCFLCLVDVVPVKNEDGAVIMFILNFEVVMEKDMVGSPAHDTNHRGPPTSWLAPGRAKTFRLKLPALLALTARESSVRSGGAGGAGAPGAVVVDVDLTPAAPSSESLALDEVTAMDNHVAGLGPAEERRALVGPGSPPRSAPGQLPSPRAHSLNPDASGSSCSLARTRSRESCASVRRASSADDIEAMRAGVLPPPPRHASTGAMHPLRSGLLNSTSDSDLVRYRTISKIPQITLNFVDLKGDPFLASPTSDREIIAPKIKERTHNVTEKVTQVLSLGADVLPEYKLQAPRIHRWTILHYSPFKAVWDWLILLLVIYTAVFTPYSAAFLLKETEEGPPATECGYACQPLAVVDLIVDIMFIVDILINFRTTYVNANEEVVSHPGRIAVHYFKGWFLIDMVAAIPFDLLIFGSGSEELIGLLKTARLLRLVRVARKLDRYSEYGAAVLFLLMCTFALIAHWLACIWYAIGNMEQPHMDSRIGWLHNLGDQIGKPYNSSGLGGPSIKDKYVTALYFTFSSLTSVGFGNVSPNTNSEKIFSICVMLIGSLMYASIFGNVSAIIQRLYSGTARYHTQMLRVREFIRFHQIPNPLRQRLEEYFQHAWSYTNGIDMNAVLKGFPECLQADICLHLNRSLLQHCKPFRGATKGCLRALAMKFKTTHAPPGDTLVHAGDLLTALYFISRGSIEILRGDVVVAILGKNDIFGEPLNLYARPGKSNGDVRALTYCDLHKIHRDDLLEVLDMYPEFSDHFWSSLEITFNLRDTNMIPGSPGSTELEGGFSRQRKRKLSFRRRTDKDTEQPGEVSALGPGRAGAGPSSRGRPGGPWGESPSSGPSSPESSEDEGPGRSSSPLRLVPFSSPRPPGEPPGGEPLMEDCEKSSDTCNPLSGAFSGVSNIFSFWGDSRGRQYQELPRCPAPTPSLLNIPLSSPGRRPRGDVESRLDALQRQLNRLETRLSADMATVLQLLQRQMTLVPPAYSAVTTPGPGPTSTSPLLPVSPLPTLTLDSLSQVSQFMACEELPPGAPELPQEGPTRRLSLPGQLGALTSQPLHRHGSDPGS
Turning to `c1ccc(-c2oc3ncnc(NCCN4CCOCC4)c3c2-c2ccccc2)cc1`, the “hERG current change (%, negative = inhibition) at 1uM” value worked out at 9.8%.

For `CCOC(=O)C1(CCOc2ccccc2)CCN(Cc2cccs2)CC1`, the “hERG current change (%, negative = inhibition) at 1uM” value is recorded as -32.6%.

With `Cc1cccc(OCc2n(CC(=O)OC3CC(C)CCC3C(C)C)c3ccccc3[n+]2C)c1.[Cl-]` (stereo not drawn), the “hERG current change (%, negative = inhibition) at 1uM” value is -12.2%.

Turning to `Cc1ccc(S(=O)(=O)N(C(=O)c2ccncc2)c2ccc3oc4c(c3c2)CCCC4)cc1[N+](=O)[O-]`, the “hERG current change (%, negative = inhibition) at 1uM” value stood at 19.2%.

With `COc1cc(CN2CCC(CO)(CCOc3ccccc3)CC2)cc(OC)c1OC`, the “hERG current change (%, negative = inhibition) at 1uM” value is 3.71%.

In the case of `Cc1ccc(C)c(NC(=O)CCN2C(=O)c3ccccc3C2=O)c1`, the “hERG current change (%, negative = inhibition) at 1uM” value turned out to be 15.3%.

For the compound `Cc1cccc(CSc2ccc3nnc(-c4cccnc4)n3n2)c1`, the “hERG current change (%, negative = inhibition) at 1uM” value was -16%.

As to `Cc1ccccc1NC(=O)N1CCN(C/C=C/c2ccccc2)CC1`, the “hERG current change (%, negative = inhibition) at 1uM” value was 11%.

`CCOC(=O)c1c(NCc2ccccc2)n[nH]c1C`: the “hERG current change (%, negative = inhibition) at 1uM” value stood at 4.96%.

On to `Cc1ccc2nc3c(cc(C(=O)NCCc4ccccc4)c(=N)n3CCN3CCOCC3)c(=O)n2c1`, for which the “hERG current change (%, negative = inhibition) at 1uM” value is on record as -82.9%.

`c1ccc(SCCOCCN2CCc3ccccc3C2)cc1`: the “hERG current change (%, negative = inhibition) at 1uM” value was -62.7%.

In the case of `Br.CCCCCCn1c2c(c(=N)c3c1CCC3)CCC2`, the “hERG current change (%, negative = inhibition) at 1uM” value was -54%.

Take `Fc1ccc(CSc2ccc3nnc(-c4cccnc4)n3n2)cc1`: the “hERG current change (%, negative = inhibition) at 1uM” value came to -31.8%.

For `COc1cccc(-n2c(SCC(=O)NCCc3ccccc3)nnc2-c2ccoc2C)c1`, the “hERG current change (%, negative = inhibition) at 1uM” value was -50.4%.

Consider `CC(=O)c1ccc(C(=O)N2CCCC(N3CCN(c4ccc(F)cc4)CC3)C2)s1` (stereo not drawn), for which the “hERG current change (%, negative = inhibition) at 1uM” value is listed as -51.3%.

On to `Cc1ccc(C(=O)N/C(=C\c2cn(C)c3ccccc23)C(=O)NCCCn2ccnc2)cc1`, for which the “hERG current change (%, negative = inhibition) at 1uM” value is given as 13.5%.

For the compound `O=C1c2ccc3c4c(ccc(c24)C(=O)N1NC(=O)C(F)(F)F)CC3`, the “hERG current change (%, negative = inhibition) at 1uM” value was 10.1%.

Regarding `CCCC(=O)N(Cc1cc(=O)[nH]c2ccccc12)c1ccccc1C`, the “hERG current change (%, negative = inhibition) at 1uM” value was found to be 13.1%.

As for `COc1ccc(CN2CCC(C(=O)c3ccc(F)cc3)CC2)cc1`, the “hERG current change (%, negative = inhibition) at 1uM” value was -81%.

Take `CCCn1c(=N)n(CC(O)c2ccc(C)cc2)c2ccccc21.Cl` (stereo not drawn): the “hERG current change (%, negative = inhibition) at 1uM” value is -14.9%.

Regarding `COc1ccc(CNc2nc3ccccc3n2CCN2CCOCC2)cc1`, the “hERG current change (%, negative = inhibition) at 1uM” value is -46.5%.

With `Cc1occc1-c1nnc(SCC(=O)Nc2nccs2)n1Cc1ccco1`, the “hERG current change (%, negative = inhibition) at 1uM” value is recorded as 3.28%.

In the case of `COc1ccc(Br)c(C(=O)OCC(=O)NC2CCCCCC2)c1`, the “hERG current change (%, negative = inhibition) at 1uM” value is listed as -1.39%.

As for `O=C(CCCc1ccccc1)c1ccccc1`, the “hERG current change (%, negative = inhibition) at 1uM” value came to 19.4%.

As to `Cc1ccc(SC[C@H](c2ccccc2)N2CCN(CCc3ccccc3)CCC2=O)cc1`, the “hERG current change (%, negative = inhibition) at 1uM” value was -10.2%.

In the case of `O=c1[nH]c2ccccc2cc1CN(Cc1cccnc1)S(=O)(=O)c1ccc([N+](=O)[O-])cc1`, the “hERG current change (%, negative = inhibition) at 1uM” value was determined as -5.07%.

Take `Cc1cccc(OCC(=O)Nc2ccc(S(=O)(=O)Nc3ccccn3)cc2)c1`: the “hERG current change (%, negative = inhibition) at 1uM” value is listed as 17.3%.

Turning to `OCCOCCn1c(C2CCCN2c2nc(-c3ccc(F)cc3)cs2)nc2cc(Cl)c(Cl)cc21` (stereo not drawn), the “hERG current change (%, negative = inhibition) at 1uM” value stood at -0.144%.

In the case of `CCOC(=O)C1(CC2CCCCO2)CCN(Cc2cn[nH]c2-c2cccc(F)c2)CC1` (stereo not drawn), the “hERG current change (%, negative = inhibition) at 1uM” value was -27.2%.

In the case of `COc1ccc(Cl)cc1NC(=O)NN1CCN(C)CC1`, the “hERG current change (%, negative = inhibition) at 1uM” value is listed as -7.68%.

`COc1ccc(CN2CCN(Cc3ccccc3F)CC2)c(OC)c1.O=C(O)C(=O)O`: the “hERG current change (%, negative = inhibition) at 1uM” value turned out to be -36%.

Consider `COc1ccc(CCn2c(=N)c(C(=O)NC3CCCC3)cc3c(=O)n4ccccc4nc32)cc1`, for which the “hERG current change (%, negative = inhibition) at 1uM” value is listed as -89.2%.

For the compound `CCN1CCN(S(=O)(=O)c2cc(OC)ccc2OC)CC1`, the “hERG current change (%, negative = inhibition) at 1uM” value is listed as 19%.

For `COc1ccc(-c2nn(C)c(=O)c3ccccc23)cc1CNC(=O)CN1CCOCC1`, the “hERG current change (%, negative = inhibition) at 1uM” value worked out at 6.56%.

On to `CCCCNC(=O)/C(=C/c1ccccc1)NC(C)=O`, for which the “hERG current change (%, negative = inhibition) at 1uM” value is recorded as 1.06%.

For the compound `CCNC(=O)N1CCN(CCCC(c2ccc(F)cc2)c2ccc(F)cc2)CC1.Cl`, the “hERG current change (%, negative = inhibition) at 1uM” value was -90.3%.

Take `O=c1c(=Nc2ccccc2O)c(=O)c2ccccc12`: the “hERG current change (%, negative = inhibition) at 1uM” value is 17.3%.

On to `N#Cc1ccccc1OCC(=O)N1N=C(c2cccs2)CC1c1ccco1` (stereo not drawn), for which the “hERG current change (%, negative = inhibition) at 1uM” value worked out at -1.57%.

For `Cc1cc2c(=O)n(Cc3ccco3)c(SCC(=O)N3CCCc4ccccc43)nc2s1`, the “hERG current change (%, negative = inhibition) at 1uM” value is 0.209%.

With `O=C(CN1CCN(CC(=O)Nc2ccc(Cl)cc2)CC1)Nc1ccc(F)cc1`, the “hERG current change (%, negative = inhibition) at 1uM” value was -86.9%.

Consider `COc1ccc(C(=O)Oc2cc(C)c(CN3CCOCC3)cc2C)cc1OC`, for which the “hERG current change (%, negative = inhibition) at 1uM” value amounted to -1.52%.

For `CCCCCn1c(=N)n(CC(O)COc2ccccc2OC)c2ccccc21.Cl` (stereo not drawn), the “hERG current change (%, negative = inhibition) at 1uM” value is reported as -86.3%.

With `Cc1ccc(S(=O)(=O)N2CCCCC2)cc1NC(=O)COC(=O)Cc1c(F)cccc1Cl`, the “hERG current change (%, negative = inhibition) at 1uM” value was found to be 14.5%.

In the case of `O=C(NCCCN1CCCC1)Nc1ccccc1[N+](=O)[O-]`, the “hERG current change (%, negative = inhibition) at 1uM” value is given as 14.8%.

Consider `Cc1ccc(NC(=O)CN(C)C(=O)Cn2c(=O)oc3ccccc32)cc1`, for which the “hERG current change (%, negative = inhibition) at 1uM” value came to 7.84%.

For `O=C(O)C(=O)O.c1ccc(COc2ccc(OCCCCN3CCCCC3)cc2)cc1`, the “hERG current change (%, negative = inhibition) at 1uM” value amounted to -46.8%.

Regarding `CCOc1ccccc1OCCN1CCC(Cc2ccccc2)CC1.O=C(O)C(=O)O`, the “hERG current change (%, negative = inhibition) at 1uM” value is -53.7%.

For the compound `COc1ccc(CCNC(=O)C(C)n2nc(C)n3c(cc4occc43)c2=O)cc1OC` (stereo not drawn), the “hERG current change (%, negative = inhibition) at 1uM” value is 12.2%.

For the compound `C=CCN1C(=O)NC(=O)C(CCc2ccncc2)(CCc2ccncc2)C1=O`, the “hERG current change (%, negative = inhibition) at 1uM” value is -12.3%.

With `C[C@@H](CN1C2=NC[C@H](Cc3ccc(O)cc3)N2C[C@H]1Cc1ccc(O)cc1)NC(=O)CCC1CCCCC1`, the “hERG current change (%, negative = inhibition) at 1uM” value was determined as 12.5%.

With `CC1CCCC(NC(=O)CSc2nnnn2C)C1C` (stereo not drawn), the “hERG current change (%, negative = inhibition) at 1uM” value was found to be 13.2%.

Consider `COc1ccc(-c2csc(N(CCCN(C)C)C(=O)c3ccccc3C)n2)cc1.Cl`, for which the “hERG current change (%, negative = inhibition) at 1uM” value came out at -2.13%.

As for `CCc1ccc(C(=O)NNc2cc(Cl)ccc2Cl)cc1`, the “hERG current change (%, negative = inhibition) at 1uM” value is on record as 12.5%.

Turning to `COc1cc(C(CCN2CCCC2)c2c(OC)cc(OC)c3ccc(=O)oc23)cc(OC)c1OC` (stereo not drawn), the “hERG current change (%, negative = inhibition) at 1uM” value was determined as -26.2%.

For `CC(OC(=O)c1cccs1)C(=O)NC1CC1` (stereo not drawn), the “hERG current change (%, negative = inhibition) at 1uM” value was 7.03%.

Turning to `CCCc1[nH]n(-c2ccc(F)cc2)c(=O)c1C=Nc1cccc(F)c1`, the “hERG current change (%, negative = inhibition) at 1uM” value came to 16.9%.

As for `COc1ccccc1/C=C/CN1CCC(CO)(Cc2ccccc2)CC1`, the “hERG current change (%, negative = inhibition) at 1uM” value was 0.366%.

`COc1ccc(/C=C2\SC(=S)N(N3CCOCC3)C2=O)c(OC)c1`: the “hERG current change (%, negative = inhibition) at 1uM” value is reported as 10.2%.

For `Cn1cccc1/C=N/N1CCN(Cc2ccc(Cl)cc2)CC1`, the “hERG current change (%, negative = inhibition) at 1uM” value amounted to 3.9%.

As to `CCOC(=O)Nc1ccc2c(c1)N(C(=O)CCN(C)C)c1ccccc1S2.Cl`, the “hERG current change (%, negative = inhibition) at 1uM” value is -5.69%.

Take `O=C(CC1NCCc2ccccc21)Nc1ccccc1` (stereo not drawn): the “hERG current change (%, negative = inhibition) at 1uM” value came out at 4.29%.

For `COc1ccc(C(CNC(=O)CN2C(=O)NC3(CCCC3)C2=O)N(C)C)cc1` (stereo not drawn), the “hERG current change (%, negative = inhibition) at 1uM” value is 13.2%.

As to `Cc1ccc(NCc2nnc(SCCN3CCCCC3)n2CC2CCCO2)cc1Cl` (stereo not drawn), the “hERG current change (%, negative = inhibition) at 1uM” value is reported as -59.1%.
